The record followed here is PubChem BioAssay AID1851 (National Center for Advancing Translational Sciences (NCATS), 2009).

Out of some 16,000 compounds screened, about 5,800 (36%) were called active. Roughly 23% stayed inconclusive and do not appear here. The list shows a part of the results. A number with no mark means an inactive call. Calls follow the shape of the dose curve; as a rule, active = well fitted curve in the direction sought with a large enough effect; inconclusive = small, poorly fitted or top-dose-only effect, or effect the other way; inactive = no such curve, though single readings can be large or run the other way.
% is scaled to controls: 0 for no effect and ±100 for the full control effect.

Chain of Cytochrome P450 2C19 (Homo sapiens) (P33261 whole entry, looked up): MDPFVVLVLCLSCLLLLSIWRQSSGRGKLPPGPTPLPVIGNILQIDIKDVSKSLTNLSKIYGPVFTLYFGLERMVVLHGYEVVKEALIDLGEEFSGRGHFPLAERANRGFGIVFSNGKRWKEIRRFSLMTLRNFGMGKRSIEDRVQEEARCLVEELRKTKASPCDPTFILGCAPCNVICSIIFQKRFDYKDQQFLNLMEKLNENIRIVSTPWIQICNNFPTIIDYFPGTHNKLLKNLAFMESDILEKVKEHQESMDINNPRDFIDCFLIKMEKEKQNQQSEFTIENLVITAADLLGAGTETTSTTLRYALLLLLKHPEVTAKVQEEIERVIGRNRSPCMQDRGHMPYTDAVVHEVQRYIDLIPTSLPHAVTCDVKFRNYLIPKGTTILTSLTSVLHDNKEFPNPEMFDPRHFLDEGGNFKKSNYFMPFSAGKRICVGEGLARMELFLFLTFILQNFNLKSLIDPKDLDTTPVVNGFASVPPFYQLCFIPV

The test has as its target Cytochrome P450 2C19 (Homo sapiens) (UniProt P33261). Put plainly: Cytochrome panel assay with activity outcomes. Conditions: recombinant CYP, pro-luciferin dealkylation, luminescence, p450-cyp2c19; series mostly up to 57.1 µM; activity, negative = inhibition: at the top concentration.
Take `Cc1ccc(C)c(/C(O)=C2\C(=O)C(=O)N(Cc3cccnc3)C2c2cccnc2)c1` (configuration not stated): the “activity, negative = inhibition” value is -0.22%.
Turning to `O=C(Nc1ncc(Cc2ccccc2)s1)C1COc2ccccc2O1` (configuration not stated), the “activity, negative = inhibition” value was -19.2%.
On to `C/C(CCN1CCCCc2nc(C)c(C)cc21)=N\O[C@@H](C)c1cc(-c2c(C)cc(C)cc2C)no1`, for which the activity, negative = inhibition was -41.4% [at 11.4 µM].
As to `N=c1sc2ccccc2n1CCS` (tested in a mixture with another compound), the AC50 is 1.58 µM (active).
In the case of `O=C(c1ccco1)N1CCC2(CCN(Cc3nccs3)CC2)CC1`, the “activity, negative = inhibition” value is -1.61%.
As to `Oc1c(Cl)cc(C(c2cc(Cl)c(O)c(Cl)c2)C(c2cc(Cl)c(O)c(Cl)c2)c2cc(Cl)c(O)c(Cl)c2)cc1Cl`, the AC50 is 2.51 µM (active).
As to `Cc1c(NC(=O)Nc2c(Cl)cccc2Cl)c(=O)n(-c2ccccc2)n1C`, the “activity, negative = inhibition” value was 10.7% [at 11.4 µM].
On to `COc1cccc(-c2cncnc2NCCN2CCOCC2)c1`, for which the “activity, negative = inhibition” value was -44.4%.
For `Cc1cc(C(=O)N/N=C/c2cccc(OC(=O)c3ccco3)c2)n[nH]1`, the AC50 was 25.1 µM (active).
With `N[C@H](C(=O)O)c1nn[nH]n1`, the “activity, negative = inhibition” value is 29.8%.
In the case of `CCN(CC)c1ccc(NC(=O)c2cccc(F)c2)c(C)c1`, the AC50 was 15.8 µM (active).
As for `CCOC(=O)c1oc2ccccc2c1NC(=O)c1cc(OC)cc(OC)c1`, the AC50 is 25.1 µM (active).
For the molecule `CS(=O)(=O)Nc1cccc(-c2cncnc2Nc2ccc(F)cc2)c1`, the “activity, negative = inhibition” value was -34.9%.
Same read-out and setting: with `COc1ccccc1CNC(=O)C/C(C)=N/NC(=O)Cc1ccccc1` the figure was -3.74%.
Regarding `O=C(c1cc(C(F)(F)F)cc(C(F)(F)F)c1)N1CCC2(CCN(Cc3ccccc3)CC2)CC1`, the “activity, negative = inhibition” value is 3.98%.
The same measure, in the same setting: under `FC(F)(F)c1cc(CN2CCC3(CCNCC3)CC2)cc(C(F)(F)F)c1` stands 0.261%.
With `CC/C=C\CC[C@H](OC(=O)c1ccc(Br)cc1)C1=CCCCC1=O`, the half-maximal activity concentration (AC50) was 2 µM (active).
The same measure, in the same setting: under `O=C(N/N=C/C1C(c2ccccc2)C1(Cl)Cl)c1cccc(Br)c1` (configuration not stated) stands 7.08 µM (active).
In the case of `COC(=O)CSc1nc(C)cc(C(F)(F)F)c1C#N`, the AC50 is 25.1 µM (active).
The same measure, in the same setting: under `CSc1n[nH]c(-c2sccc2OCc2ccc(C)cc2)n1` stands 1.12 µM (active); under `Cc1ccc(C(=O)COC(=O)c2ccccc2N2C(=O)C3C4CCC(C4)C3C2=O)cc1C` (configuration not stated), 14.1 µM (active).
As for `COCCNc1ccnc(-c2ccccc2C(F)(F)F)n1`, the half-maximal activity concentration (AC50) was 10 µM (active).
With `FC(F)(F)c1cccc(NC(=S)Nc2ccc(Cl)cc2Cl)c1`, the AC50 was 0.282 µM (active).
As to `CC1CN(C(=O)CN2C(=O)NC3(CCCCCC3)C2=O)CC(C)O1` (configuration not stated), the “activity, negative = inhibition” value is -25.4%.
Take `C/C(=N\N=C(c1ccccc1)c1ccccc1)c1cccs1`: the AC50 was 3.55 µM (active).
On the same count and under the same terms, under `Cc1cc2nc(SCCOC(=O)Nc3ccc(Cl)cc3)nc(C)c2cc1C` stands 0.794 µM (active).
With `C[C@@H](NCc1cc(Br)cc2[nH]c(=O)c(=O)[nH]c12)P(=O)(O)O`, the “activity, negative = inhibition” value was 19.9%.
Turning to `NCCCNCCCCNCCCN`, the half-maximal activity concentration (AC50) is 7.94 µM (active).
Consider `NC(=O)c1cccc(N)c1`, for which the “activity, negative = inhibition” value was -27.6%.
On to `CC(=O)Nc1ccc(NC(=O)C2CCN(S(=O)(=O)c3cccc4nonc34)CC2)cc1`, for which the “activity, negative = inhibition” value is -27.7%.
As to `COC(=O)c1sccc1-c1ccc(C(=O)Nc2cccnc2)o1`, the AC50 is 3.16 µM (active).
Consider `O=C(Oc1ccccc1)N1CCC[C@@]2(CCN(c3ccncc3)C2)C1`, for which the AC50 was 5.01 µM (active).
As to `S=c1[nH]nc(CSCc2ccccc2Cl)n1-c1ccccc1`, the AC50 is 0.708 µM (active).
Regarding `CCN(CC(=O)O)CC(=O)O`, the activity, negative = inhibition is 7.01% [at 11.4 µM].
Consider `NC(N)=Nc1nc2ccc([N+](=O)[O-])cc2[nH]1`, for which the activity, negative = inhibition was -5.76% [at 11.4 µM].
Regarding `Cn1c(=O)c2c(-c3cccc(F)c3)c3c(nc2n(C)c1=O)-c1ccccc1C3O` (configuration not stated), the “activity, negative = inhibition” value is -77.1%.
Same read-out and setting: under `O=c1c(-c2cccc(F)c2)nc2cncnc2n1C1CC1` stands -28.1%; under `CC1CC(OCC(O)CN2CCN(Cc3ccccc3)CC2)CC(C)(C)C1` (configuration not stated), -72.1%.
Consider `O=C(O)CNc1ccc(C(=O)O)cc1`, for which the activity, negative = inhibition is 21.5% [at 11.4 µM].
The same measure, in the same setting: under `COCCn1c(=O)cnc2cnc(Nc3cccc(OC)c3)nc21` stands -17.7%; under `CC(=O)OC[C@@H]1O[C@@H](O/N=C2/C[C@@H](O)[C@@H](O)[C@@H]3[C@@H]4C(=O)N(C(C)(C)C)C(=O)[C@H]4CC[C@@H]23)[C@H](OC(C)=O)[C@H](OC(C)=O)[C@@H]1OC(C)=O`, 11.3% [at 11.4 µM].
For `CN(Cc1ccco1)c1nc(-c2cccc(C#N)c2)nc2ccccc12`, the AC50 (as a rule, the concentration giving half of the maximal activity seen) is 15.8 µM (active).
Still for that read-out and setting: with `O=S(=O)(c1ccccc1)N1CCC[C@@]2(CCN(c3cccc(-c4ccccc4)c3)C2)C1` the entry was “inactive”; with `Cc1ccc(OCCNC(=O)c2cncc(Br)c2)cc1C`, 6.31 µM (active).
Turning to `N[C@@](CCc1ccccc1)(C(=O)O)c1ccccc1`, the activity, negative = inhibition is -19.5% [at 11.4 µM].
Turning to `CC(=O)Nc1ccc(C(=O)NNC(=O)CCc2ccccc2)cc1`, the “activity, negative = inhibition” value is -11.5%.
As for `Cn1cc(-c2nc3cncnc3n(Cc3ccc(F)cc3)c2=O)c2ccccc21`, the “activity, negative = inhibition” value was -2.82%.
